Data taken from PubChem BioAssay (EPA / NIEHS).
Records with an inconclusive call do not appear. Calls of active or inactive are those of the source. The calls were made as follows, unless noted: active = hit-call score of the fitted dose curve at least 0.9, where 1 is the maximum; inactive = score below 0.9.

Key:
[1] = ACEA_ER_80hr: ACEA Biosciences xCELLigence Real-Time Cell Analysis on Estrogen Receptor Agonism for Proliferation (AID 2282667; active = hit-call score of the fitted dose curve at least 0.9, where 1 is the maximum); conditions: T47D proliferation, impedance (xCELLigence), 80 h
In short: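 Cell-growth kinetics were measured by impedance in T47D cells treated continuously with compound (top 100 uM final, 1:4 steps, 8 points). Activity at 80 h was scored as signal gain over the DMSO baseline.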

[2] = ATG_CRE_CIS: Attagene CIS-FACTORIAL HepG2 Assay for human cAMP Responsive Element (CRE) binding protein 3 (AID 2282926); conditions: HepG2 CRE cis-reporter, Attagene multiplexed mRNA; actives raise or lower the signal
In short: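 Cells carrying cis-regulated reporter constructs respond through their own endogenous factors. After 24 h treatment, RNA is reverse-transcribed, amplified, labelled and sized by capillary electrophoresis; up- and down-regulation are both scored against vehicle.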

[3] = ATG_CMV_CIS: Attagene CIS-FACTORIAL HepG2 Assay for human CMV (Internal Marker) (AID 2282928); conditions: HepG2 CMV promoter reporter, transcription factor profiling; actives raise or lower the signal;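 also: endpoint acts as a background internal control marker rather than a target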
In short: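 24 h chemical treatment, HepG2 with transient multi-reporter transfection; RNA → oligo(dT) RT → PCR → 6-FAM extension → HpaI digest → CE fluorescence. Bidirectional fit, DMSO negative control.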

[4] = ATG_DR4_LXR_CIS: Attagene CIS-FACTORIAL HepG2 Assay for human Liver X Receptor (LXR), DR4 submotif (AID 2282929); conditions: HepG2 Attagene DR4 cis-reporter, mRNA transcription; actives raise or lower the signal
In short: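 DR4 cis-reporter in HepG2, 24 h exposure. Detection: RT-PCR, 6-FAM labelling, CE fragment analysis. Endpoint fitted bidirectionally, DMSO = baseline.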

[5] = target: Aryl hydrocarbon receptor (Homo sapiens) (UniProt P35869); experiment: ATG_Ahr_CIS: Attagene CIS-FACTORIAL HepG2 Assay for human Aryl Hydrocarbon Receptor (Ahr) (AID 2282930); conditions: HepG2 AhR cis-factorial reporter transcription; actives raise or lower the signal
In short: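 Endogenous factor activity is tracked through cis-promoter reporter units transfected into HepG2 cells. Transcript levels at 24 h are read by fluorescent RT-PCR and capillary electrophoresis, with activity in either direction scored relative to DMSO.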

[6] = ATG_AP_2_CIS: Attagene CIS-FACTORIAL HepG2 Assay for human Activator Protein 2 (AP-2) (AID 2282932); conditions: HepG2 AP-2 cis-reporter, Attagene transcription factor profiling; actives raise or lower the signal
In short: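 Read-out: fluorescent reporter mRNA via RT-PCR and capillary electrophoresis, 24 h post-dose in transiently transfected HepG2. Endogenous factors drive cis-promoter reporters; gain or loss of signal fitted bidirectionally against DMSO.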

[7] = ATG_BRE_CIS: Attagene CIS-FACTORIAL HepG2 Assay for human Bone Morphogenetic Protein (BMP) Response Element (BRE) (AID 2282933); conditions: HepG2 BMP response element reporter, Attagene transcription factor profiling; actives raise or lower the signal
In short: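 HepG2 cells transiently transfected with multiplexed cis-element reporter units were dosed with chemical for 24 h. Reporter mRNA was measured by RT-PCR with fluorescent labelling, HpaI digestion and capillary electrophoresis; bidirectional fitting relative to DMSO.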

[8] = target: Retinoic acid receptor alpha (Homo sapiens) (UniProt P10276); experiment: ATG_DR5_RAR_CIS: Attagene CIS-FACTORIAL HepG2 Assay for human Retinoic Acid Receptor Alpha (RARE), DR5 submotif (AID 2282934); conditions: HepG2 Attagene cis-factorial RARE DR5 reporter, mRNA; actives raise or lower the signal
In short: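 After 24 h of chemical exposure, transiently transfected HepG2 cells were lysed for total RNA; the DR5-regulated reporter transcript was quantified via RT-PCR and capillary electrophoresis, with activity fitted bidirectionally against DMSO.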

[9] = target: Transcription factor E2F1 (Homo sapiens) (UniProt Q01094); experiment: ATG_E2F_CIS: Attagene CIS-FACTORIAL HepG2 Assay for human E2F Transcription Factor 1 (AID 2282935); conditions: HepG2 Attagene cis-reporter, E2F reporter RNA transcripts; actives raise or lower the signal
In short: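 Transient MRTU transfection of HepG2; 24 h compound exposure; RNA → oligo(dT) RT → PCR → FAM label → HpaI cut → CE fluorescence. Gain/loss of signal fit against DMSO.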

[10] = ATG_E_Box_CIS: Attagene CIS-FACTORIAL HepG2 Assay for human Enhancer Box (E-box) (AID 2282936); conditions: HepG2 E-box cis-reporter transcription, actives raise or lower the signal
In short: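 Transiently transfected HepG2, endogenous TF-driven reporters, 24 h dosing. Readout: RT-PCR plus capillary electrophoresis of fluorescent reporter fragments. Gain or loss of signal fitted bidirectionally against DMSO baseline.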

[11] = ATG_M_61_CIS: Attagene CIS-FACTORIAL HepG2 Assay for M61 Transcription Factor (Internal Marker) (AID 2282937); conditions: HepG2 Attagene CIS-FACTORIAL M61 internal marker reporter; actives raise or lower the signal
In short: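 Background-control endpoint: HepG2 cells with cis-regulated reporter constructs, 24 h exposure, reporter mRNA detected via fluorescent primer extension and capillary electrophoresis; values from bidirectional fitting with DMSO baseline.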

[12] = ATG_EGR_CIS: Attagene CIS-FACTORIAL HepG2 Assay for human Early Growth Response 1 (EGR1) (AID 2282938); conditions: HepG2 Attagene CIS-FACTORIAL EGR reporter mRNA; actives raise or lower the signal
In short: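 Endpoint derived by bidirectional fitting versus DMSO vehicle. Method: cis-promoter reporter units transfected into HepG2, 24 h dosing, RNA isolation, RT-PCR with 6-FAM primer extension and HpaI digestion, then capillary electrophoresis fluorescence detection.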

[13] = ATG_M_19_CIS: Attagene CIS-FACTORIAL HepG2 Assay for M19 Transcription Factor (Internal Marker) (AID 2282939); conditions: HepG2 Attagene CIS-FACTORIAL M19 internal marker reporter; actives raise or lower the signal
In short: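 HepG2 cells transiently transfected with cis-regulated multiple reporter transcription units were dosed for 24 h; reporter mRNA was quantified by RT-PCR, 6-FAM primer-extension labelling, HpaI digestion and capillary electrophoresis, with bidirectional fitting against DMSO baseline.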

[14] = ATG_ERE_CIS: Attagene CIS-FACTORIAL HepG2 Assay for Estrogen Response Element (ERE) (AID 2282940); conditions: HepG2 ERE cis-reporter, Attagene RNA transcript; actives raise or lower the signal
In short: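 HepG2 cells transiently transfected with cis-promoter-driven multiplexed reporter transcription units report endogenous TF activity. After 24 h compound exposure, reporter mRNA is quantified by RT-PCR with capillary electrophoresis fluorescence; bidirectional fitting versus DMSO baseline.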

[15] = ATG_Ets_CIS: Attagene CIS-FACTORIAL HepG2 Assay for human Erythroblast Transformation Specific (ETS) (AID 2282941); conditions: HepG2 ETS cis-reporter transcription, actives raise or lower the signal
In short: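 Cis-regulated reporter mRNA induction in HepG2 (transient transfection), 24 h exposure, RT-PCR plus capillary electrophoresis detection; DMSO serves as negative control and baseline.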

[16] = target: Hepatocyte nuclear factor 3-beta (Homo sapiens) (UniProt Q9Y261); experiment: ATG_FoxA2_CIS: Attagene CIS-FACTORIAL HepG2 Assay for human Forkhead box A2 (FOXA2) (AID 2282942); conditions: HepG2 cis-reporter transcription factor activity, 24 h; actives raise or lower the signal
In short: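 Measured: reporter mRNA induction or loss in HepG2 transiently carrying multiple cis-regulated reporter units, 24 h after dosing. Quantified by RT-PCR plus capillary electrophoresis, normalised to DMSO.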

[17] = ATG_FoxO_CIS: Attagene CIS-FACTORIAL HepG2 Assay for human Forkhead box O (FoxO) (AID 2282943); conditions: HepG2 Attagene cis-reporter, FoxO element, mRNA; actives raise or lower the signal
In short: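 Transfected HepG2 reporter cells exposed to test chemical for 24 h; reporter RNA measured by reverse transcription, PCR and fluorescent capillary electrophoresis; curves fitted for increases and decreases against DMSO.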

[18] = ATG_GATA_CIS: Attagene CIS-FACTORIAL HepG2 Assay for human GATA Binding Protein (AID 2282944); conditions: HepG2 GATA cis-element reporter, Attagene multiplex mRNA; actives raise or lower the signal
In short: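 HepG2 cells transiently transfected with multiplexed cis-element reporter units reflecting endogenous transcription factor activity; reporter mRNA measured after 24 h dosing by RT-PCR, 6-FAM labeling, HpaI digestion and capillary electrophoresis. Bidirectional fitting versus DMSO baseline.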

[19] = ATG_AP_1_CIS: Attagene CIS-FACTORIAL HepG2 Assay for human Activator Protein 1 (AP-1) (AID 2282931); conditions: HepG2 Attagene cis-factorial AP-1 reporter mRNA; actives raise or lower the signal
In short: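 Cis-regulated reporter units transiently expressed in HepG2 report endogenous transcription-factor activity. Signal: reporter mRNA at 24 h, via RT-PCR and fluorescent capillary electrophoresis. Endpoint derived by bidirectional fitting, DMSO as negative control.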

[20] = target: CCAAT/enhancer-binding protein beta (Homo sapiens) (UniProt P17676); experiment: ATG_C_EBP_CIS: Attagene CIS-FACTORIAL HepG2 Assay for human CCAAT/Enhancer Binding Protein (C/EBP) beta (AID 2282927); conditions: HepG2 Attagene cis-factorial transcription factor reporter; actives raise or lower the signal
In short: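 HepG2, transient MRTU transfection, 24 h treatment. RT-PCR plus CE fluorescence; DMSO negative control, bidirectional fit.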

Measured: AC50

Sequence of Retinoic acid receptor alpha (Homo sapiens) (P10276 whole entry, looked up): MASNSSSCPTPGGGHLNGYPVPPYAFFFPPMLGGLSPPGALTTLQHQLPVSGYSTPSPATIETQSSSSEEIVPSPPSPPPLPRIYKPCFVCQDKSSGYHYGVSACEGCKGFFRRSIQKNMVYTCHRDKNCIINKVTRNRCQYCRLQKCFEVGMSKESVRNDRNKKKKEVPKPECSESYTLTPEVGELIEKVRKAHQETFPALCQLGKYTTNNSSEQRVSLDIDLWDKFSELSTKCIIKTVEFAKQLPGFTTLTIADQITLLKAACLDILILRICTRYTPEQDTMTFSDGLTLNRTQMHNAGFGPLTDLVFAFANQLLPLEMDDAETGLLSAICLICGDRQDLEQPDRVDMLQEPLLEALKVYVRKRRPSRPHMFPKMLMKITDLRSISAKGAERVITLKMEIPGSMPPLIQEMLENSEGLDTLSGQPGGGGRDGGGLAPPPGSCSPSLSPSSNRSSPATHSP
Sequence of Transcription factor E2F1 (Homo sapiens) (Q01094 whole entry, looked up): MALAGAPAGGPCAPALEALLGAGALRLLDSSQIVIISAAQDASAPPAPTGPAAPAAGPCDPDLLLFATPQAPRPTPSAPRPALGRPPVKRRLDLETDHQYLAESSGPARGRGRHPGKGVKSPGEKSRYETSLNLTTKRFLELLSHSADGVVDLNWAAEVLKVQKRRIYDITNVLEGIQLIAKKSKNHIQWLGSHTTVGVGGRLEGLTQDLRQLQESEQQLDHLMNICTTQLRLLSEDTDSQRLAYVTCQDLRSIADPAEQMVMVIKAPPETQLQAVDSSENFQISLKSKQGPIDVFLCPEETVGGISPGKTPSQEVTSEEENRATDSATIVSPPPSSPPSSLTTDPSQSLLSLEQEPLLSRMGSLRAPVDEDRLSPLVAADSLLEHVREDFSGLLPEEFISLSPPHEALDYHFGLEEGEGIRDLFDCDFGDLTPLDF
Sequence of Hepatocyte nuclear factor 3-beta (Homo sapiens) (Q9Y261 whole entry, looked up): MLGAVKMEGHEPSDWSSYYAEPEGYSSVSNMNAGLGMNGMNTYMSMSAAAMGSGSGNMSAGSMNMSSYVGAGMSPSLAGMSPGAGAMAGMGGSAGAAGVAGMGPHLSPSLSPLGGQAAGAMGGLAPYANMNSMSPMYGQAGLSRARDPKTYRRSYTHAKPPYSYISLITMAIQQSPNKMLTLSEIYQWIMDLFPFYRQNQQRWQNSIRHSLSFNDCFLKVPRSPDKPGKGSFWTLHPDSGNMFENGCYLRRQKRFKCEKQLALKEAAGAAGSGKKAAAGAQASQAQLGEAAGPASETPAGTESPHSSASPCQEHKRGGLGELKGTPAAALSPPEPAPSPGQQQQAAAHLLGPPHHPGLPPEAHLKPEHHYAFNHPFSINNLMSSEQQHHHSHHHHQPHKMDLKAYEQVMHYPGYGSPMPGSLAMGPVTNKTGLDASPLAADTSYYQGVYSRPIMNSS
Sequence of Aryl hydrocarbon receptor (Homo sapiens) (P35869 whole entry, looked up): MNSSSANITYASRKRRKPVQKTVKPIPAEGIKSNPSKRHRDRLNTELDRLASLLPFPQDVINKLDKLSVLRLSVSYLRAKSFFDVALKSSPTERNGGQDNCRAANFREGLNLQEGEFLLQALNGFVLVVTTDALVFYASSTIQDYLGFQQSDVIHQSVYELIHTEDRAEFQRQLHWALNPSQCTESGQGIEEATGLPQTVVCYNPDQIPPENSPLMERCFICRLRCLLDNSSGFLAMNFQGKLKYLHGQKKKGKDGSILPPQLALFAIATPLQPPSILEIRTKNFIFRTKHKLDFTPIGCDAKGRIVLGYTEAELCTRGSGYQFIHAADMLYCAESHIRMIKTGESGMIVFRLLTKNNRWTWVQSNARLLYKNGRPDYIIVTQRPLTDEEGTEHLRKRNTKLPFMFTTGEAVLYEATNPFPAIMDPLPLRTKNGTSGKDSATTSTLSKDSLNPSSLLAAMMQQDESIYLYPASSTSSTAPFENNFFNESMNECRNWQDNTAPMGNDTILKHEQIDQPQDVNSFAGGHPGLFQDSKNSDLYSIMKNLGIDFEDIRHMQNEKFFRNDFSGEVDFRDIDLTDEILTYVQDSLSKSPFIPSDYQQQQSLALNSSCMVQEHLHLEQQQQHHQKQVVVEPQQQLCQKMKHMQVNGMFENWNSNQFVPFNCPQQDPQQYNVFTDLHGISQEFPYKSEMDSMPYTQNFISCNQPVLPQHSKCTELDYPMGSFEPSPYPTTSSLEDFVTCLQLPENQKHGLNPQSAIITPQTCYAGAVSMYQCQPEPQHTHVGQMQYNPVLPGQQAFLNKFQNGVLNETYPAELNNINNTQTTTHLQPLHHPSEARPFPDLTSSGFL
Sequence of CCAAT/enhancer-binding protein beta (Homo sapiens) (P17676 whole entry, looked up): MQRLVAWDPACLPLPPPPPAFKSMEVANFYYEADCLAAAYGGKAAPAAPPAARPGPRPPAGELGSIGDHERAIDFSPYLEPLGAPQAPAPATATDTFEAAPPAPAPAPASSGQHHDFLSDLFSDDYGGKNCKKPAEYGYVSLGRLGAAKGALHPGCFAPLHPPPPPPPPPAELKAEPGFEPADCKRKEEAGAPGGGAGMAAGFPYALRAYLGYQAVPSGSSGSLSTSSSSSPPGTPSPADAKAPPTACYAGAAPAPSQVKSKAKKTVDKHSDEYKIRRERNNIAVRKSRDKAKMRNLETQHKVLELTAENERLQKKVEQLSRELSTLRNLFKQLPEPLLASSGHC

Cc1cc(O)c(C(C)(C)C)cc1C(C)(C)C
active: [3] 9.14 µM | [10] 13.9 µM
inactive: [1] | [2] | [4] | [5] | [6] | [7] | [8] | [9] | [11] | [12] | [13] | [14] | [15] | [16] | [17] | [18]

O=C1c2ccccc2C(=O)c2c(Cl)cccc21
inactive: [1] | [2] | [3] | [4] | [5] | [19] | [6] | [8] | [9] | [10] | [11] | [12] | [13] | [14] | [15] | [16] | [17] | [18]

O=C1OC(=O)c2ccc3c4c(ccc1c24)C(=O)OC3=O
inactive: [2] | [3] | [4] | [5] | [19] | [6] | [7] | [9] | [10] | [11] | [12] | [13] | [14] | [15] | [17] | [18]
active: [1] 0.0537 µM

CCc1cc(Cc2cc(CC)c(N)c(CC)c2)cc(CC)c1N
active: [2] 33.4 µM | [3] 6.64 µM | [4] 24.2 µM | [19] 23.6 µM | [9] 54.4 µM | [10] 9.07 µM | [16] 33.4 µM | [17] 58.8 µM
inactive: [1] | [5] | [6] | [7] | [11] | [12] | [13] | [14] | [15] | [18]

CCc1ccc(C)nc1
inactive: [1] | [2] | [3] | [4] | [5] | [19] | [6] | [8] | [9] | [10] | [11] | [12] | [13] | [14] | [15] | [16] | [17] | [18]

NS(=O)(=O)C(F)(F)C(F)(F)C(F)(F)C(F)(F)C(F)(F)C(F)(F)F
active: [14] 41.4 µM
inactive: [1] | [2] | [20] | [3] | [4] | [5] | [6] | [8] | [9] | [10] | [11] | [12] | [13] | [15] | [17] | [18]

CC1CCCCC1
inactive: [1] | [2] | [3] | [4] | [5] | [19] | [6] | [7] | [8] | [9] | [10] | [11] | [12] | [13] | [14] | [15] | [16] | [17] | [18]
